7 molecules from PubChem BioAssay (NCI) can be followed below.

Some test systems named below: SR leukemia; RPMI-8226 leukemia; OVCAR-8 ovarian; OVCAR-5 ovarian; OVCAR-4 ovarian; IGROV1 ovarian; OVCAR-3 ovarian; HS 578T breast; NCI/ADR-RES ovarian; T-47D breast; BT-549 breast; MDA-MB-435 melanoma; SW-620 colon; MCF7 breast; HCT-116 colon; HCC-2998 colon; KM12 colon; SK-OV-3 ovarian.
What all share (experiment): NCI-60 one-dose screen, 48 h (100 = growth as untreated, 0 = no growth, -100 = all killed)
Conditions in all cases: 10 µM unless noted

Compounds without any hit were thinned out: in the full panel of roughly 83,000, 20% have a hit.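 Cell lines were cultured in 96-well plates, exposed to a single compound concentration, and assessed for percent growth 48 hours later.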 Values without a mark were called inactive. The source made the active and inactive calls. The calls were made as follows: active = growth percent below 10; inactive = the rest.

On to `COc1cnc2c(c1)C(=O)c1c-2n(CCCN2CCN(C)CC2)c(=O)c2cc([N+](=O)[O-])ccc12`, for which the growth with SR leukemia was -23.6% (active); in the experiment on RPMI-8226 leukemia, -41.6% (active); in the experiment with OVCAR-8 ovarian, -21.9% (active); in the experiment on OVCAR-5 ovarian, 111%; in the experiment on OVCAR-4 ovarian, -81.7% (active); with IGROV1 ovarian, -55.2% (active). The growth is -84.6% (active) with OVCAR-3 ovarian; 94.8% with HS 578T breast; -2.68% (active) in the experiment with NCI/ADR-RES ovarian; -57.2% (active) in the experiment with T-47D breast; -54.6% (active) in the experiment with BT-549 breast; -93.8% (active) in the experiment on MDA-MB-435 melanoma. The growth with SW-620 colon was -73% (active); with MCF7 breast it was -40.1% (active); in the experiment on HCT-116 colon it was -83.8% (active); in the experiment on HCC-2998 colon, 95.1%; with KM12 colon it was -29% (active).
Regarding `OCC1C2C=CC(C2)C1CO` (stereo not drawn), the growth in the experiment on SR leukemia was 78.7%; in the experiment with RPMI-8226 leukemia, 97%; with OVCAR-8 ovarian, 98.6%; in the experiment with OVCAR-5 ovarian, 101%; in the experiment on OVCAR-4 ovarian it was 94%; with SK-OV-3 ovarian, 175%. In addition, the growth with OVCAR-3 ovarian is 107%; in the experiment on HS 578T breast, 104%; in the experiment with NCI/ADR-RES ovarian, 104%; in the experiment on T-47D breast, 153%; with BT-549 breast it was 98.7%; in the experiment on MDA-MB-435 melanoma, 109%. In addition, the growth is 98% in the experiment with SW-620 colon; 111% with MCF7 breast; 96.7% in the experiment on HCT-116 colon; 125% with HCC-2998 colon; 106% in the experiment with KM12 colon.
`NC(=S)N/N=C/c1ccc(OCc2ccccc2)cc1`: the growth is 62.8% in the experiment on SR leukemia; 1.94% (active) in the experiment with RPMI-8226 leukemia; 78.2% in the experiment on OVCAR-8 ovarian; 89.7% in the experiment with OVCAR-5 ovarian; 44.8% in the experiment with OVCAR-4 ovarian; 80% in the experiment with SK-OV-3 ovarian. The growth is 62.1% in the experiment on OVCAR-3 ovarian; 81.2% with HS 578T breast; 83.7% in the experiment on NCI/ADR-RES ovarian; 58.4% in the experiment on BT-549 breast; 74% with MDA-MB-435 melanoma; 66.2% with SW-620 colon. The growth with MCF7 breast was 52.1%; in the experiment on HCT-116 colon it was 52.5%; with HCC-2998 colon, 79.2%; in the experiment on KM12 colon, 84.6%.
Turning to `Cc1ccc2c(c1)n([O-])c1cc(Cl)ccc1[n+]2=O`, the growth in the experiment on SR leukemia was 5.98% (active); in the experiment with RPMI-8226 leukemia, 104%; with OVCAR-8 ovarian, 108%; in the experiment with OVCAR-5 ovarian, 102%; in the experiment with OVCAR-4 ovarian, 82.6%; in the experiment with IGROV1 ovarian, 101%. The growth is 92.6% with OVCAR-3 ovarian; 135% in the experiment with HS 578T breast; 104% in the experiment with NCI/ADR-RES ovarian; 93.9% in the experiment with T-47D breast; 108% with BT-549 breast; 96.8% in the experiment on MDA-MB-435 melanoma. In addition, the growth is 119% with SW-620 colon; 108% in the experiment with MCF7 breast; 84.2% in the experiment on HCT-116 colon; 120% in the experiment on HCC-2998 colon; 105% in the experiment on KM12 colon.
Take `O=C1c2cc3c(cc2-c2c1c1cc(Cl)c(Cl)cc1c(=O)n2CCCn1ccnc1)OCO3`: the growth with SR leukemia is -13.4% (active); in the experiment with RPMI-8226 leukemia, -0.183% (active); with OVCAR-8 ovarian it was 8.55% (active); with OVCAR-5 ovarian, 25.9%; in the experiment on OVCAR-4 ovarian it was 30.1%; in the experiment on SK-OV-3 ovarian, -3.8% (active). Besides, the growth with OVCAR-3 ovarian was 5.18% (active); with HS 578T breast, 66.7%; with NCI/ADR-RES ovarian it was 4.47% (active); in the experiment with T-47D breast it was 0.538% (active); in the experiment on BT-549 breast, 19.1%; in the experiment with MDA-MB-435 melanoma, 18.5%. The growth is 25.6% with SW-620 colon; 1.23% (active) with MCF7 breast; 3.49% (active) in the experiment with HCT-116 colon; 28.6% in the experiment with HCC-2998 colon; 6% (active) in the experiment with KM12 colon.
For `COCCCNc1nc(NC(=O)c2ccc(F)cc2C)cc(-c2cccnc2)n1`, the growth in the experiment on SR leukemia was 110%; with RPMI-8226 leukemia it was 90.2%; in the experiment on OVCAR-8 ovarian, 91.6%; in the experiment with OVCAR-5 ovarian, 106%; in the experiment on OVCAR-4 ovarian it was 117%; in the experiment on IGROV1 ovarian, 109%. The growth was 106% with OVCAR-3 ovarian; 94% in the experiment with HS 578T breast; 94.2% in the experiment on NCI/ADR-RES ovarian; 89.4% with T-47D breast; 103% in the experiment on BT-549 breast; 103% in the experiment with MDA-MB-435 melanoma. For the same molecule, the growth is 109% with SW-620 colon; 103% in the experiment on MCF7 breast; 101% with HCT-116 colon; 103% with HCC-2998 colon; 104% with KM12 colon.
`CCOC(=O)Cc1cnn(C)c1NC(=O)c1ccc(Cl)cc1NC(C)=O`: the growth with SR leukemia was 104%; with RPMI-8226 leukemia, 102%; in the experiment on OVCAR-8 ovarian it was 99.8%; in the experiment on OVCAR-5 ovarian, 99.3%; in the experiment on OVCAR-4 ovarian it was 110%; with IGROV1 ovarian it was 105%. The growth with OVCAR-3 ovarian was 108%; in the experiment on HS 578T breast, 97%; in the experiment on NCI/ADR-RES ovarian, 106%; in the experiment with T-47D breast it was 103%; in the experiment on BT-549 breast, 93.2%; with MDA-MB-435 melanoma, 99.4%. In addition, the growth with SW-620 colon is 105%; in the experiment on MCF7 breast, 106%; with HCT-116 colon it was 101%; in the experiment with HCC-2998 colon, 107%; in the experiment with KM12 colon, 102%.
